Bioassay records from PubChem.
Compounds with a hit are over-represented: about 7.6% of the library has one in this group of screens.
ELG1 DNA repair: inhibitors of ELG1-dependent DNA repair in HEK293T cells | HEK293T ELG1-luciferase reporter, luminescence, 16 h; DNA damage induced by 5-fluorouridine | Potency, µM (doses to about 46.1 µM), inactives show top-dose activity change, negative = inhibition, actives largely listed as inhibitors | actives 2.3% (n = 330,000); note: potency is the fitted concentration of half-maximal effect; % is set by controls: 0 for no effect and ±100 for the full control effect; nearly all actives have a fitted effect of over 55% in size
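Luminescence from the luciferase reporter, measured 30 min after ONE-Glo reagent at room temperature, was the read-out. Beforehand, 2,000 cells per well were exposed for 16 hr at 37 °C to 5-fluorouridine together with compound or vehicle.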
p53 reactivator: mutant p53 re-activation in reporter cells | H1299 p53-A138V BP100-luciferase reporter, luminescence, 24 h | Potency, µM (top dose mostly 92.2 µM), for the others: at the highest dose activity change, positive = activation, hits mostly activators | actives 0.063% (n = 320,000); note: potency is the fitted concentration of half-maximal effect; % of control where 0% means no effect; nearly all actives have a fitted effect of over 45% in size
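H1299 (p53-null), stable ts p53-A138V + BP100-Luc; 1000 cells/well, Opti-MEM/10% FBS; cpd 4 pt, 1:5; 24 h, 37 deg C, 5% CO2; detection reagent 10 min RT; luminescence.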
RORg inh: blocks mouse ROR gamma transcriptional activity; AID 2551; actives 5.4% (n = 310,000); P51450; Potency, µM (highest dose often 53.6 µM), for inactives: at the top dose activity change, negative = inhibition, most hits filed as inhibitors; Drosophila S2 Gal4-RORgamma UAS-luciferase reporter, 20 h; note: potency is the fitted concentration of half-maximal effect; % is set by controls: 0 for no effect and ±100 for the full control effect; nearly all actives have a fitted effect of over 60% in size
Target sequence (P51450 whole entry, looked up, the tested form may be a part): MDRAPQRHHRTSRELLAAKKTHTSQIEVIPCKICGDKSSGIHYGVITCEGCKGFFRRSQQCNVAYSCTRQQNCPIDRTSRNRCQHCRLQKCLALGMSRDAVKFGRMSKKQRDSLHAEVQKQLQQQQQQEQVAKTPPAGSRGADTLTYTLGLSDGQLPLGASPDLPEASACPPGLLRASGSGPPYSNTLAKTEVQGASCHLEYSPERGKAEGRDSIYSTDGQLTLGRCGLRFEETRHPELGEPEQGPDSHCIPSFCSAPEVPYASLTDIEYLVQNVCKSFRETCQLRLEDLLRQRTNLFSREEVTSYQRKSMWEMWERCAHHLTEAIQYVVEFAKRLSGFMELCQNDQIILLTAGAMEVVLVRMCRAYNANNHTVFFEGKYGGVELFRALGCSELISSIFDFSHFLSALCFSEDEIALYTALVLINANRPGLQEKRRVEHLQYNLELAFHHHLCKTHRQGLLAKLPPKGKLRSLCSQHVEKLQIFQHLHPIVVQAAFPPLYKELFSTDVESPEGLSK
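Stable Schneider cell line, Gal4 DNA-binding domain fused to ROR gamma, UAS-luciferase. Cmpd 1 hr RT → CuSO4 700 uM final → 20 hr RT → luciferase reagent 10 min → luminescence.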
VP16 counter: counter-screen for ROR gamma inhibitors: Gal4-VP16 reporter | AID 2546 | Drosophila S2 Gal4-VP16 UAS-luciferase, luminescence, 20 h | Potency, µM (titrated, usually from 53.6 µM), for inactives: at the top dose activity, negative = inhibition, most hits filed as inhibitors | actives 3.5% (n = 310,000);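 note: Gal4-VP16 expression switched on by copper sulfate through the metallothionein promoter; potency is the fitted concentration of half-maximal effect; % is set by controls: 0 for no effect and ±100 for the full control effect; nearly all actives have a fitted effect of over 50% in size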
BRCA1 expr act: activators of BRCA1 expression. MCF7-BRCA1-FFLuc reporter, luminescence, 48 h; response scale: scaled: vehicle 0%, 10 µM genistein 100%. actives 1.1% (n = 380,000). Potency, µM (doses to about 46.1 µM), without a hit: top-dose activation, most hits filed as activators; note: potency is the fitted concentration of half-maximal effect; nearly all actives have a fitted effect of over 80% in size
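Cells: MCF7-BRCA1-FFLuc, 2000/well. Exposure: 48 h, 37 °C, 5% CO2. Read: luminescence, 15 min post-substrate. Controls: genistein 10 microM (maximal activation), DMSO (neutral).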
Giardia killer: kills Giardia lamblia | Giardia lamblia trophozoite viability | actives 0.15% (n = 340,000) | activity change, % at 7.66 µM, hits read low; in the data active = activity change below about -80%; inconclusive = between about -30% and that limit;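 note: parasites exposed to compound for two days anaerobically before the ATP read; % is set by controls: 0 for no effect and ±100 for the full control effect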
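Giardia trophozoites, 100 cells per well, were exposed to compounds for 48 hrs at 37 deg C under anaerobic conditions; viability was then read as ATP content by bioluminescence after 15-30 min at room temperature.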
Active calls of the source: *; ? = inconclusive; nt = no result shown; [ ] = another dose, or the depositor's remark. Unless noted, calls come from the whole dose curve; as a rule, active = well fitted curve in the direction sought with a large enough effect; inconclusive = small, poorly fitted or top-dose-only effect, or another doubt; inactive = no such curve, though single readings can be large; an effect the other way counts as inactive or inconclusive.

SMILES	ELG1 DNA repair	p53 reactivator	RORg inh	VP16 counter	BRCA1 expr act	Giardia killer
C=CCN1CCN(C(=O)CSc2ccccc2)CC1	?	nt	0%	0%	11µM*	-11
CS(=O)(=O)N1CCN(c2ccccc2NC(=O)c2ccc(-c3ccc(Br)cc3)o2)CC1	15µM*	4%	22%	-4%	-29%	3
CCCc1ccc(-c2cc(C(=O)N3CCN(c4ccccn4)CC3)c3ccccc3n2)cc1	?	11%	11µM*	14µM*	13%	?
Cc1ccc(S(=O)(=O)Nc2cccc3ccc(C)nc23)cc1	nt	nt	3.2µM*	?	nt	nt
O=C(NC(=S)Nc1ccc(CN2CCOCC2)cc1)c1ccccc1[N+](=O)[O-]	-2%	-1%	-26%	-5%	20%	2
C=CCOc1c(Br)cc(CNn2c(C)n[nH]c2=S)cc1OCC	7%	-7%	?	?	-8%	-18
O=C(/C=C/c1ccco1)N/C(=C\c1ccccc1)C(=O)NCCc1nc2ccccc2[nH]1	-1%	14%	13%	-11%	-13%	48
Cc1ccc(C(=O)NC(=S)NNC(=O)CC#N)cc1	7%	16%	10µM*	3%	-9%	1
O=C(COc1ccc(Cl)cc1Cl)N/N=C/c1ccc[nH]1	?	13%	2.8µM*	4.5µM*	10%	17
CC(=O)N1CCC(c2c[nH]c3ccccc23)CC1	-14%	0%	-9%	-1%	8%	3
Nc1nccnc1C(=O)OCC(=O)c1ccc[nH]1	-4%	6%	nt	nt	4%	-19
Cc1ccc2occ(/C=N/NC(=O)c3ccc(O)cc3)c(=O)c2c1	?	8%	20µM*	-28%	53%	-3
Oc1c(C=NCc2ccc(F)cc2)[nH]c2ccc(Br)c(Cl)c12	-1%	11%	-33%	-2%	nt	nt
O=C(Nc1ccc(S(=O)(=O)N2CCCC2)cc1)c1cc(F)c(F)cc1Cl	15µM*	-4%	33%	5%	13%	0
COc1cc2[nH]c(=S)n(Cc3ccccc3)c(=O)c2cc1OC	-6%	-3%	3.2µM*	5µM*	-8%	-26
COc1ccc(/C(N)=N/OC(=O)c2ccc3c(c2)OCO3)cc1	?	19%	3%	?	3.2µM*	-3
COc1ccccc1NC(=O)/C(=N/OCc1ccc(C#N)cc1)C(C)=O	-3%	-4%	7%	-2%	-1%	0
C[C@H](NC(=O)[C@@H]1CCCN1C(=O)[C@@H]1CCCN1C(=O)c1ccc(Cl)cc1)c1ccccc1	nt	nt	nt	nt	21%	nt
CC1(C)CCc2cc(O)ccc2O1	nt	nt	nt	nt	0%	nt
C=CCn1c(=O)c(C(=O)NCc2ccc(Cl)cc2)c(O)c2ccccc21	-15%	-22%	?	?	-48%	-10
O=C(O)CNC(=O)c1ccc(OC(F)F)cc1	3%	11%	-8%	-3%	-49%	4
N#Cc1ccc(OCC(O)CN2CCN(c3ncc(C(F)(F)F)cc3Cl)CC2)cc1 (stereo not given)	5.8µM*	-25%	-24%	0%	-65%	-6
CC(=O)Nc1ccc(C(=O)CSc2nnnn2C)cc1	9%	3%	-2%	1%	44%	11
COc1ccc(C)cc1NC(=S)NC(C)c1ccc(OC)c(OC)c1 (stereo not given)	?	-5%	2.8µM*	10µM*	-34%	?
CCc1nc2ccc(C(=O)Nc3cccc(C(C)=O)c3)cc2nc1CC	18µM*	-34%	?	-17%	23%	9
SMILES	ELG1 DNA repair	p53 reactivator	RORg inh	VP16 counter	BRCA1 expr act	Giardia killer
Cc1cccn2c(=O)c3cc(C(=O)NCCc4ccccc4)c(=N)n(Cc4ccco4)c3nc12	15µM*	3%	1%	-18%	-74%	-12
Cc1c(CCC(=O)O)c(=O)oc2cc3occ(-c4ccc(F)cc4)c3cc12	4%	-7%	2.8µM*	?	0%	30
COc1ccnc(Oc2ccccc2)c1C#N	24%	3%	4%	-3%	4%	-9
CC(C)N(C)c1ncnc2c1ncn2[C@H]1CN(Cc2ccncc2)C[C@@H](CO)O1	nt	nt	nt	nt	1%	nt
C=CCn1cccc(C(=O)Nc2ccc(C)c(Cl)c2)c1=O	?	?	25%	8%	4.5µM*	4
Cc1ccc(NC(=S)NNC(=S)NCc2ccccc2)cc1	8%	-4%	-24%	-10%	-2%	-4
C=CCn1c(O)c(N=NC(=S)Nc2cccc(C)c2)c2ccccc21	15%	8%	0.25µM*	0.45µM*	-94%	0
Cc1cccc(N(C(=O)c2snc(C(N)=O)c2N)C(C(=O)NCC2CCCO2)c2ccc(N(C)C)cc2)c1C (stereo not given)	12%	-4%	18%	7%	-3%	4
C=CC[C@@H](CC(=O)N[C@@H](CO)Cc1ccccc1)C(=O)N[C@H](COC(=O)[C@@H](CC=C)CC(=O)OC(C)(C)C)Cc1c[nH]c2ccccc12	21µM*	7%	nt	nt	-69%	-2
O=C(N/N=C/c1ccccc1)c1ccco1	?	17%	-17%	-5%	?	16
COc1ccc(-c2csc(NC(=O)CS(=O)(=O)c3ccccc3)n2)cc1OC	nt	nt	nt	nt	5%	nt
C[C@H](NC(=O)OC(C)(C)C)c1nnc(SCc2c(F)cccc2Cl)o1	nt	nt	nt	nt	-13%	nt
CCOc1ccc(NC(=O)CNC(=O)c2nn(-c3ccc(OC)c(OC)c3)c(=O)c3ccccc23)cc1	-18%	-4%	-1%	-6%	0%	18
CC(C)NC(=O)CSc1nc2ccccc2n1CC(=O)N(C(C)C)C(C)C	-1%	-1%	?	15%[10 µM]	-10%	9
CC1CCN(c2ccc3nnc(CCC(=O)NC(C)C)n3n2)CC1	20%	-2%	1%	-3%	1%	-4
O=C(C1CCCCC1)N1CCCc2ccccc21	?	10%	6%	-2%	-16%	9
Clc1cccc(-c2nc(NCCCN3CCOCC3)c3ccccc3n2)c1	?	-8%	?	?	-68%	43
Cc1nc(Nc2nc(CSc3nc4ccccc4[nH]3)cc(=O)[nH]2)nc2ccccc12	13µM*	?	?	?	-96%	7
CCN(CC)C(=S)SC1=CCS(=O)(=O)C1	?	-1%	-29%	-1%	0%	-7
